This is a sample that favours compounds with a hit; in the whole collection about 0.43% have one here.
N370S GC mod – inhibits or activates N370S mutant glucocerebrosidase | P04062 | N370S GC spleen homogenate, 4MU-glucoside fluorescence | Potency, µM (doses to about 59.4 µM), most hits filed as inhibitors | hit rate 0.092% among 330,000
aGlu spleen mod – inhibits or activates alpha-glucosidase in human spleen homogenate; P10253; human spleen homogenate, 4-MU-alpha-glucoside fluorescence; Potency, µM (series often up to 79.9 µM), usual class: inhibitors; hit rate 0.006% among 240,000
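Human spleen homogenate (1 ug) with 4-methylumbelliferyl-alpha-D-glucopyranoside (1 mM final) in 50 mM citrate/phosphate pH 5.0, 0.01% Tween-20; 40 min at 37 C. Stopped at pH 10; 4-MU fluorescence Ex 365/Em 440 nm; AC50 by Hill fit.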
GAA inh – inhibitors of human lysosomal alpha-glucosidase. purified human GAA, 4-MU-alpha-glucoside fluorescence. Potency, µM (top dose mostly 76.9 µM), most hits filed as inhibitors. hit rate 0.005% among 200,000
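Read-out is 4-methylumbelliferone fluorescence (Ex 365/Em 440 nm) after NaOH/glycine stop at pH 10. Enzyme 4 nM, substrate 400 uM, pH 5.0 citrate buffer, 20 min room temperature; AC50 from Hill-equation concentration-response.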
GLA inh pH 4.5 – alpha-galactosidase A (human) inhibition, pH 4.5. P06280. purified enzyme, 4-MU-alpha-Gal fluorescence, pH 4.5. activity change, negative = inhibition, % at 105 µM. 230,000 tested, under 10 active. AID 1467
Target sequence (P06280 whole entry, looked up): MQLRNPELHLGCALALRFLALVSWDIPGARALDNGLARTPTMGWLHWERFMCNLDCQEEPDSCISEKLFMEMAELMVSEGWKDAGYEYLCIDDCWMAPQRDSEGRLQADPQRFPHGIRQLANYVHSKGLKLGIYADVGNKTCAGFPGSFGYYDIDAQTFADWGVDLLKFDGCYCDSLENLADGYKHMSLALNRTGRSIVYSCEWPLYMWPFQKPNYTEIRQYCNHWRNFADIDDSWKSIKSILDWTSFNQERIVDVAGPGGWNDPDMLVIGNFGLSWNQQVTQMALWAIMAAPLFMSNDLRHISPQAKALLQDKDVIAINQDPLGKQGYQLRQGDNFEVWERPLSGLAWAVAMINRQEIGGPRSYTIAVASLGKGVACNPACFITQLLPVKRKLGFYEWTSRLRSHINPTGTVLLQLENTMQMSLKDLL
GAA glycogen mod – GAA glycogen-cleavage inhibition or activation | hit rate 0.38% among 300,000 | Potency, µM (top dose mostly 76.4 µM), usual class: inhibitors | recombinant GAA, glycogen substrate, Amplex Red glucose oxidase fluorescence | AID 2100 | P10253;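 further: the screen sought inhibitors and activators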
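qHTS, 1536-well; enzyme 4 nM final; cpd up to 77 uM; substrate bovine liver glycogen 30 ug; 50 mM citrate/phosphate pH 5.0, 0.01% Tween-20; 37 C, 40 min; Amplex Red detection 45 min RT; Hill fit → AC50.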
GLA spleen mod – inhibits or activates alpha-galactosidase in human spleen homogenate | P06280 | human spleen homogenate, 4MU-alpha-Gal fluorescence, 40 min | Potency, µM (highest dose often 80 µM), actives largely listed as inhibitors | hit rate 0.008% among 240,000
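Fluorogenic readout (Ex 365/Em 440 nm) of 4-methylumbelliferone released from 1 mM 4-MU-alpha-galactoside by spleen homogenate, 40 min at 37C, pH 5.0. Data normalized to no-enzyme and enzyme controls; Hill-equation AC50 from compound titrations.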
Large screens that a line does not name were inactive. The call rests on the fitted dose curve; in most records, active means well fitted curve in the direction sought with a large enough effect; inconclusive means small, poorly fitted or top-dose-only effect, or another doubt; inactive means no such curve, though single readings can be large; an effect the other way counts as inactive or inconclusive.

CC(=O)c1c(O)cccc1O	none (no result: GAA inh, GLA inh pH 4.5, GAA glycogen mod)
CCOc1ccccc1NC(=O)NNC(=O)COc1cccc(C)c1C	none (no result: aGlu spleen mod, GAA inh, GLA inh pH 4.5, GAA glycogen mod, GLA spleen mod)
Cc1cc(S(=O)(=O)Nc2c(C(=O)O)[nH]c3ccccc23)ccc1F	GAA glycogen mod 2.2µM
Cc1cccc2sc(NNC(=O)C3=COCCO3)nc12	GAA glycogen mod inconclusive
Cc1ccn2c(NC3CCCC3)c(-c3ccncc3)nc2c1	GAA glycogen mod 28µM
c1ccc(CN2CCC(Nc3nc(-c4cccs4)nc4ccccc34)CC2)cc1	N370S GC mod 10µM
COc1cc(/C=C/C(=O)O)cc(S(=O)(=O)NCCCC(=O)O)c1OC	none
COc1ccc(C(OCCN2CCC[C@H](C(=O)O)C2)(c2ccc(OC)cc2)c2ccc(OC)cc2)cc1	none (no result: GAA inh, GLA inh pH 4.5, GAA glycogen mod)
COC(=O)[C@@H]1O[C@@H](c2c(OC)c(OC)c(C)c(OC)c2OC)[C@H](C)[C@@H](O)[C@@H]1C	none (no result: GAA inh, GLA inh pH 4.5, GAA glycogen mod)
CC(O)c1cccc2cc(C(O)CNC(C)(C)C)oc12 (stereo not given)	none (no result: GAA inh, GLA inh pH 4.5, GAA glycogen mod)
N#Cc1cccc(-c2nccc(-n3ccnc3)n2)c1	none (no result: GAA inh, GLA inh pH 4.5, GAA glycogen mod)
c1ccc(-c2nc3ccccn3c2NC2CCCC2)nc1	GAA glycogen mod 11µM
COC(=O)[C@@H]1OC(c2ccccc2)O[C@H]1C(=O)OC	none (no result: GAA inh, GLA inh pH 4.5, GAA glycogen mod)
CCN1CCN(c2oc(/C=C/c3ccccc3)nc2C#N)CC1	N370S GC mod inconclusive, aGlu spleen mod inconclusive, GLA inh pH 4.5 inconclusive, GLA spleen mod inconclusive (no result: GAA inh)
CCN(CC)c1ccc(-c2nc3cnccn3c2NC2CCCC2)cc1	GAA glycogen mod 9.9µM
COc1ccc(CNc2nc(-c3ccccc3CN(C)C)nc3ccccc23)c(OC)c1	none (no result: GAA inh, GAA glycogen mod)
COc1ccc(CNc2nc(-c3ccoc3)nc3ccccc23)c(OC)c1	N370S GC mod 14.1µM (no result: GAA inh, GAA glycogen mod)
O=C(NNc1c2ccccc2nc2ccccc12)c1ccc(O)cc1	GAA glycogen mod 11µM
CCOc1cc(C2C3=C(CCCC3=O)NC3=C2C(=O)CCC3)cc(Cl)c1O	GAA glycogen mod 35µM
Brc1ccc2nc(-c3ccncc3)c(NC3CCCC3)n2c1	GLA inh pH 4.5 inconclusive, GAA glycogen mod 9.9µM
CC(NC(=O)Nc1ccccc1O)(C(F)(F)F)C(F)(F)F	GAA glycogen mod 15.8µM
C/C=C/c1cc(CN2CCN(c3ccc(OC)cc3)CC2)c(O)c(OC)c1	GAA glycogen mod 14.1µM
O=C(Nc1ccnn1C1CCN(Cc2cc(Cl)ccc2O)CC1)c1cccnc1	none (no result: aGlu spleen mod, GAA inh, GLA inh pH 4.5, GAA glycogen mod, GLA spleen mod)
Oc1ccc(Nc2nnc(-c3ccc(O)cc3)c3ccccc23)cc1	N370S GC mod inconclusive, GAA glycogen mod 15.8µM
CCc1cc2c(=O)oc(-c3ccc(F)cc3)nc2s1	none (no result: aGlu spleen mod, GAA inh, GLA inh pH 4.5, GLA spleen mod)
Cc1ccc(S(=O)(=O)Nc2cc(C)c(O)cc2C)cc1	GAA glycogen mod 3.5µM
COc1ccc(Nc2nc(-c3ccccc3F)nc3ccccc23)cc1OC	N370S GC mod 2.5µM (no result: aGlu spleen mod, GAA inh, GLA inh pH 4.5, GLA spleen mod)
Nc1ccc(O)c2c(=O)cc(-c3ccccc3Cl)oc12	GAA glycogen mod 14µM
C/C(=N\Nc1ccc(C)c(Cl)c1)c1ccncc1	none (no result: aGlu spleen mod, GAA inh, GLA inh pH 4.5, GAA glycogen mod, GLA spleen mod)
Cc1ccccc1N1C(=O)CC(N(O)c2ccccc2)C1=O (stereo not given)	GAA glycogen mod 3.95µM
Oc1ccc(/C=N/N2CCN(c3ccccn3)CC2)cc1	GAA glycogen mod 11µM (no result: GAA inh)
CCOC(=O)CCN1C(=O)[C@H]2[C@H]3[C@H](O)[C@H](O)C/C(=N/OCC(C)C)[C@@H]3CC[C@@H]2C1=O	none (no result: GAA inh, GLA inh pH 4.5, GAA glycogen mod)
Oc1ccc(Nc2ncnc3ccccc23)cc1	GAA glycogen mod 22.4µM (no result: aGlu spleen mod, GAA inh, GLA inh pH 4.5, GLA spleen mod)

Bioassay records (PubChem)
